# Data taken from PubChem BioAssay (NCI).
# Compounds without any hit were thinned out: in the full panel of roughly 83,000, 20% have a hit.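 Cell lines were cultured in 96-well plates, exposed to a single compound concentration, and assessed for percent growth 48 hours later.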 A number with no mark means an inactive call. The source made the active and inactive calls. The calls were made as follows: active = growth percent below 10; inactive = the rest.
# Key:
# Assay in all cases: NCI-60 one-dose screen, 48 h (100 = growth as untreated, 0 = no growth, -100 = all killed)
# Details in all cases: 10 µM
# K-562 leukemia = test system: K-562 leukemia
# MALME-3M melanoma = test system: MALME-3M melanoma
# MDA-MB-231 breast = test system: MDA-MB-231 breast
# RXF 393 renal = test system: RXF 393 renal
# SF-268 CNS = test system: SF-268 CNS
# SF-295 CNS = test system: SF-295 CNS
# SF-539 CNS = test system: SF-539 CNS
# UACC-257 melanoma = test system: UACC-257 melanoma
# M14 melanoma = test system: M14 melanoma
# HCT-15 colon = test system: HCT-15 colon
SMILES,growth (K-562 leukemia),growth (MALME-3M melanoma),growth (MDA-MB-231 breast),growth (RXF 393 renal),growth (SF-268 CNS),growth (SF-295 CNS),growth (SF-539 CNS),growth (UACC-257 melanoma),growth (M14 melanoma),growth (HCT-15 colon)
Cc1ccc(NC(=O)Nc2cccnc2)cc1NC(=O)Nc1cccnc1,57.4%,102%,92.8%,82.7%,96.8%,77.9%,87.5%,10.9%,91.6%,84%
N=C(N)c1ccc(-c2ccc(-c3ccco3)o2)cc1,7.46% (active),53%,52.4%,62.5%,74.4%,61.4%,83.1%,64.2%,74%,31.2%
COc1cc(-c2cc(/C=C/C(=O)c3ccc4c(c3)OCO4)[nH]n2)cc(OC)c1OC,22.3%,95.7%,64.5%,75.4%,85.3%,19.5%,3.66% (active),107%,101%,63.9%
CN1CC[C@@H](c2c(O)cc(O)c3c(=O)cc(-c4ccccc4Cl)oc23)[C@@H](O)C1,-23.8% (active),-68.9% (active),13.4%,12.4%,9.12% (active),7.54% (active),-31.3% (active),15.5%,-58.9% (active),-26.7% (active)
COc1ccc(-c2ccc(-c3ccc(C(=N)N)cn3)o2)cc1,24.7%,39.4%,47.4%,85.7%,81.2%,68.7%,79.7%,62.8%,75.3%,59.8%
Nc1nc(N)c2c(ccc3nccc32)[nH]1,16.6%,58.7%,73.5%,56.5%,46.6%,34.4%,57.9%,-9.73% (active),28.7%,46.9%
O=C1ON=[N+](c2ccc(Cc3ccc([N+]4=NOC(=O)C4CN4CCOCC4)cc3)cc2)C1CN1CCOCC1 (stereo not given),26.4%,65.6%,60.5%,72.2%,78.3%,44.1%,77.5%,75.1%,69.5%,78.6%
CC(C)=NNc1ncnc2c1ncn2C1OC(CO)C(O)C1O (stereo not given),14.8%,-15.8% (active),19.3%,23.1%,40.9%,8.82% (active),35.3%,73.9%,35.8%,12.6%
O=S(=O)(NCCCNc1nccc(-c2c(-c3ccc(F)cc3)nc3sccn23)n1)c1ccc2ccccc2c1,3.75% (active),50.3%,34.9%,66.7%,40.3%,43.7%,85.3%,56.8%,47.7%,35.1%
CSCCCNC(=O)c1ccc2c(c1)/C(=C/c1[nH]c(C)cc1C)C(=O)N2,49.1%,-9.58% (active),20.9%,-31% (active),31.6%,29.2%,13.2%,48.9%,8.79% (active),22.5%
Clc1ccc(Sc2nc(NC3CC3)nc(Sc3ccc(Cl)cc3)n2)cc1,75.2%,80.7%,81.1%,79.1%,79.3%,67.4%,95%,89.6%,86.2%,71.3%
c1ccc([I+]c2ccccc2)cc1,42.2%,50.5%,87.6%,60.4%,55.7%,81%,68.9%,78.6%,72.5%,89.4%
CCCCC(CCCCCC(CCCC)NCc1ccc2c(c1)OCO2)NCc1ccc2c(c1)OCO2 (stereo not given),-72.3% (active),-69.3% (active),-86% (active),-93.3% (active),-96.8% (active),-79.7% (active),-100% (active),-86.9% (active),-100% (active),-88% (active)
COc1ccc(-c2nn(-c3cccc(NC(=O)Nc4cccc(C(F)(F)F)c4)c3)cc2-c2ccncc2)cc1Cl,8.89% (active),-10.4% (active),1.25% (active),23.2%,23.5%,5.07% (active),16.2%,-5.98% (active),4.56% (active),23.5%
N=C(N)c1ccc(-c2ccc(-c3cccs3)o2)cc1,-13.1% (active),-72.4% (active),0.444% (active),39%,61.6%,-52.3% (active),77.9%,-47.3% (active),-27.4% (active),-10.2% (active)
CCCCCCc1cc(N=Nc2ccc(S(=O)(=O)Nc3cc(C)nc(C)n3)cc2)c(O)cc1O,93.8%,93.1%,111%,118%,110%,98.7%,97.1%,102%,94.2%,103%
COc1cc(Cl)cc(-c2nn(-c3cccc(NC(=O)c4ccc(N5CCOCC5)c(C(F)(F)F)c4)c3)cc2-c2ccncc2)c1,4.03% (active),57.9%,11.4%,12.4%,67.3%,2.6% (active),52.1%,63.6%,56.7%,17.3%
COc1ccc(OC)c2c1C(=O)CC2C (stereo not given),116%,87%,100%,98.3%,94.2%,98%,101%,107%,112%,110%
Nc1nc(-c2ccccc2Cl)cc(-c2ccc(Cl)cc2Cl)n1,27.3%,86.6%,65%,75.8%,65.9%,38.7%,72.2%,93%,53.5%,90.2%
COc1ccc(-c2nsc3c2NC(=O)CC3c2ccc(F)cc2)cc1 (stereo not given),10.1%,31.1%,68.7%,62.9%,63.4%,37.5%,43.9%,58.3%,24%,24.4%
COc1cc(/C=N/NC(=O)c2ccccc2Nc2cccc(C(F)(F)F)c2)cc(OC)c1OC,12.3%,11.5%,28.5%,4.73% (active),20.4%,-14.8% (active),-0.572% (active),49.6%,177%,7.05% (active)
O=C(Nc1cccc(Cl)c1)Nc1nccs1,85.8%,93.5%,93.2%,103%,107%,97.6%,88.4%,-10.8% (active),89.3%,86.2%
N#Cc1ncc(-c2cc(F)c(F)c(F)c2)c(NC2CCCCCC2)n1,92%,131%,91.7%,84.7%,82.3%,89.3%,97.5%,93.6%,101%,85.2%
Nc1ccccc1NC(=O)CCCCC(=O)Nc1ccc2c(c1)/C(=C/c1ccc[nH]1)C(=O)N2,99.6%,32.9%,93%,62.9%,71.9%,98.4%,53.1%,97.9%,69.9%,92.2%
CC(C)(Cl)CCC1=C(Cl)C(=O)c2ccccc2C1=O,-20% (active),128%,34.1%,28.8%,65.7%,105%,37.4%,39.2%,63.9%,22.7%
O=C(Nc1ccccc1)Nc1cccc(-n2cc(-c3ccncc3)c(-c3ccc(O)c(Cl)c3)n2)c1,24.4%,20.2%,15.6%,47%,71.7%,-21.7% (active),0.346% (active),10.3%,31.8%,24.7%
CC(C)(C#N)Nc1ccccc1,102%,104%,100%,101%,113%,77.7%,96.2%,98.5%,107%,99%
CC(=O)n1c(-c2ccc(Cl)c(Cl)c2)cn(-c2ccc(Cl)cc2)c1=O,-35% (active),26.6%,33.3%,-31.2% (active),-32.7% (active),1.9% (active),-33.2% (active),57.5%,34%,59%
